Records with an inconclusive call do not appear. The source made the active and inactive calls. Calls come from the whole dose curve; as a rule, active = well fitted curve in the direction sought with a large enough effect; inconclusive = small, poorly fitted or top-dose-only effect, or effect the other way, or another doubt; inactive = no such curve, though single readings can be large or run the other way.
target: Alpha-galactosidase A (Homo sapiens) (UniProt P06280); experiment: Confirmation of Inhibitors of Human alpha-Galactosidase Using Spleen Homogenate; conditions: alpha-galactosidase enzyme activity; series mostly up to 56.2 µM
Summary of the method: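 Human spleen homogenate (1 ug) with 1 mM 4-methylumbelliferyl-alpha-D-galactopyranoside in citrate-phosphate pH 5.0, 0.01% Tween-20, 37C 40 min; compounds 0.5 nM–58 uM final. Stopped at pH 10, fluorescence Ex 365/Em 440; AC50 from Hill fits.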

Sequence of Alpha-galactosidase A (Homo sapiens) (P06280 32-429 limits assumed): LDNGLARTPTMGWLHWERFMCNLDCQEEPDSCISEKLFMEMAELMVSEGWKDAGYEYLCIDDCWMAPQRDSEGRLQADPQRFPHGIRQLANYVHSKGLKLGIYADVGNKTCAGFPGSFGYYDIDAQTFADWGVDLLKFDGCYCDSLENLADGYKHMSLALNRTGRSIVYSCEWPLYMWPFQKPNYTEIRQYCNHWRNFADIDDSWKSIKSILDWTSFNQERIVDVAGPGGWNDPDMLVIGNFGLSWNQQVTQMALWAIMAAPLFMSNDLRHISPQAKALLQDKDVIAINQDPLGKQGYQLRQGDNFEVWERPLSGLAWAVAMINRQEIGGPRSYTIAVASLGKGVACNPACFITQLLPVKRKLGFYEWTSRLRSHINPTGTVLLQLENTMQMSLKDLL

outcome, inactive:
Nc1cccc(S(=O)(=O)N2CCOCC2)c1
CC(C)c1nc2cc(C(=O)N3CCNC(=O)C3c3cccc(F)c3)ccc2o1 (stereo unspecified)
COc1ccc(/C=C/c2nnc(NC(=O)CSc3ccccc3)s2)cc1
O=C(O)c1cc(NCc2ccccc2)ccc1N1CCOCC1
CCC(C)Nc1nc(-c2cccc(OC)c2O)nc2ccccc12 (stereo unspecified)
CC(=O)Nc1ccc(S(=O)(=O)/N=C2/NC(=O)/C(=C\c3ccco3)S2)cc1
O=C(CNc1ccc(Cl)cc1)c1ccc(Br)cc1
S=C(NCCc1ccccc1)N1CCn2cccc2C1c1ccncc1 (stereo unspecified)
Cc1ccc2c(c1)c1ncnc(N3CCC4(CC3)OCCO4)c1n2C
CC(C)C[C@H](NC(=O)c1nc[nH]c1C(=O)N[C@@H](CC(C)C)C(=O)OC(C)(C)C)C(=O)OCc1ccccc1
Cc1ccc(CNc2ccc(N3CCOCC3)cc2)cc1
CCc1sc(-c2cc3ccc(O)cc3oc2=O)nc1-c1cc(C)ccc1C
Nc1nc(C2CC2)c(Sc2sc(N)nc2C2CC2)s1
COc1ccc(C(=O)N2CCn3c(C)ccc3C2C)cc1 (stereo unspecified)
CNc1ncnc2c1ncn2[C@H]1C[C@H](OP(=O)(O)O)[C@@H](COP(=O)(O)O)O1
COc1cc(C2c3cc4c(cc3C(OC3OC5COC(C)O[C@@H]5C(O)C3O)C3COC(=O)C23)OCO4)cc(OC)c1O (stereo partly specified)
O=C(/C=C/c1ccc(O)c(O)c1)c1ccc(O[C@@H]2O[C@H](CO)[C@@H](O)[C@H](O)[C@H]2O)c(O)c1O
O=S(=O)(c1ccccc1Cl)N1CCOCC1
CN(C(=O)N1CCN(S(=O)(=O)c2ccccc2)CC1)c1ccccc1
COc1cccc2ccc(/C=C/c3ccc4c(c3)OCO4)nc12
CC(C)(C)c1ccc(OCC(=O)NC(Cc2c[nH]c3ccccc23)C(=O)O)cc1 (stereo unspecified)
O=C(O)c1c(-c2ccccc2)c2oc3ccccc3c2[nH]c1=O
Cc1ccc(N=Nc2c(N)nn(-c3ccccc3)c2N)cc1
CCOc1ccccc1CNc1ccc(O)cc1
COCCNS(=O)(=O)c1ccc2c(c1)n(C)c(=O)n2C
O=C(c1ccc2ccccc2c1)N1CCN(S(=O)(=O)c2ccccc2)CC1
CCNc1ccc(C2(O)C(=O)c3ccccc3C2=O)cc1
COC(=O)c1cc(OC)c(OC)cc1NC(=O)CCCCCN1C(=O)CCC1=O
O=C(c1cccc2ccccc12)N1CCN(S(=O)(=O)c2ccccc2)CC1
O=C(c1ccccc1)N1CCN(C(=O)N(c2ccccc2)c2ccccc2)CC1
Cn1c(=O)c2sccc2n2c(CCCC(=O)Nc3ccc(F)c(F)c3)nnc12
CCOC(=O)c1cc2c(=O)n3cccc(C)c3nc2n(CCCOC)c1=NC(=O)c1cccnc1
COc1cccc(NC(=S)NCc2ccc3c(c2)cc(C)n3C)c1
Cc1cccn2c(=O)c3cc(C#N)c(=NC(=O)c4cccs4)n(CCCOC(C)C)c3nc12
Cn1c(=O)c2c(nc(NCc3ccc4c(c3)OCO4)n2Cc2ccc(F)cc2)n(C)c1=O
O=C1c2cc(S(=O)(=O)N3CCOCC3)ccc2-c2ccc(S(=O)(=O)N3CCOCC3)cc21
